Assay results published in PubChem BioAssay (Tox21).
Records with an inconclusive call do not appear. Activity calls are given as the source filed them. Unless noted, the call rests on the fitted dose curve; in most records, active means well fitted curve in the direction sought with a large enough effect in the repeat runs; inconclusive means weak or mixed curves; inactive means no such curve, though single readings can be large; an effect the other way counts as inactive or inconclusive.

How the values were obtained:
[1] = target: Thyrotropin receptor (Homo sapiens) (UniProt P16473); assay: qHTS assay to identify small molecule antagonists of the thyroid stimulating hormone receptor (TSHR) signaling pathway (AID 1259385; calls by dose curve; further: nearly all actives have a fitted effect of over 20% in size)
Procedure, shortened: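 Antagonist mode: compound-treated TSHR-expressing HEK293 cells were stimulated with 1.5 ng/mL TSH (final) in presence of Ro20-1724 for 30 min at RT. HTRF cAMP detection after 1 h; each compound tested at 15 concentrations, triplicate.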

[2] = qHTS assay to identify small molecule agonists of the estrogen receptor alpha (ER-alpha) signaling pathway in the presence of an antagonist - cell viability counter screen (AID 1259386);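 further: series mostly up to about 92 µM; cells exposed to compounds for 22 h at 37 °C before the viability read; nearly all actives have a fitted effect of over 30% in size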
Procedure, shortened: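 Cells are starved of estrogens for 5 days in charcoal-stripped serum, seeded for 24hr and co-treated with ICI-182,780 (10.0nM final) and test compounds. After 22hr at 37C, viability is read as CellTiter-Fluor fluorescence.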

[3] = target: Progesterone receptor (Homo sapiens) (UniProt P06401); assay: qHTS assay to identify small molecule agonists of the progesterone receptor (PR) signaling pathway (AID 1346784; calls by dose curve; further: nearly all actives have a fitted effect of over 30% in size)
Procedure, shortened: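 Compounds were tested for PR agonism in HEK 293T cells bearing a beta-lactamase gene under UAS control. Treatment lasted 16 hr at 37C; signal came from fluorescence of a FRET substrate.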

[4] = target: Progesterone receptor (Homo sapiens) (UniProt P06401); assay: qHTS assay to identify small molecule antagonists of the progesterone receptor (PR) signaling pathway (AID 1346795; active means well fitted inhibition curve with a large enough effect in the signal ratio in the repeat runs, not every such curve was filed as active; the % refers to the signal ratio)
Procedure, shortened: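 In HEK293T cells bearing the PR-UAS-bla reporter, compound effects on promegestone-driven (1 nM) beta-lactamase expression are assessed after 16 hr using a fluorescent FRET substrate incubated 2 hr at room temperature.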

[5] = qHTS assay to identify small molecule antagonists of the progesterone receptor (PR) signaling pathway - cell viability counter screen (AID 1346798); further: series mostly up to about 92 µM; nearly all actives have a fitted effect of over 50% in size
Procedure, shortened: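 Following a 4 hr attachment, PR-UAS-bla HEK293T cells in charcoal-stripped FBS medium were exposed to compounds with R5020 for 16 hr; CellTiter-Glo was added and luminescence read after 30 min at room temperature.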

[6] = qHTS assay to identify small molecule agonists of the progesterone receptor (PR) signaling pathway - cell viability counter screen (AID 1346799; calls by dose curve; further: nearly all actives have a fitted effect of over 45% in size)
Procedure, shortened: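 Here, 3,000 PR-UAS-bla HEK293T cells per well were treated with compounds for 16 hr after a 6 hr preincubation at 37C and 5% CO2; cell viability is the CellTiter-Glo luminescence signal.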

[7] = qHTS assay to identify small molecule antagonists of the TGF-beta/Smad signaling pathway - cell viability counter screen (AID 1346824); further: nearly all actives have a fitted effect of over 50% in size
Procedure, shortened: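 Cytotoxicity counter-screen run in the same wells as the beta-lactamase Smad reporter read: CellTiter-Glo luminescence after 30 min at room temperature. HEK 293T SBE-bla cells had 5 hr compound exposure at 37 C with TGF-beta1 (0.25 ng/mL stock).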

[8] = qHTS assay to identify small molecule agonists of the TGF-beta/Smad signaling pathway - cell viability counter screen (AID 1346829); further: top concentration of the series differs between compounds; nearly all actives have a fitted effect of over 45% in size
Procedure, shortened: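 Here the cytotoxicity of library compounds is measured in SBE-bla HEK 293T cells treated for 5 hr, using CellTiter-Glo added to wells already read for the beta-lactamase reporter.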

[9] = qHTS assay to identify small molecule agonists of the TGF-beta/Smad signaling pathway (AID 1346859; active means well fitted activation curve with a large enough effect in the signal ratio in the repeat runs, not every such curve was filed as active; the % refers to the signal ratio; further: series mostly up to about 77 µM)
Procedure, shortened: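 Each well held 4,000 SBE-bla HEK 293T cells incubated overnight before compound addition; 5 hr later the cleavable FRET substrate went on for 2 hr at room temperature, and fluorescence was read at two emissions.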

[10] = target: Thyrotropin-releasing hormone receptor (Homo sapiens) (UniProt P34981); assay: qHTS assay to identify small molecule antagonists of the thyrotropin-releasing hormone receptor (TRHR) signaling pathway (AID 1346877; active means well fitted inhibition curve with a large enough effect in the repeat runs, not every such curve was filed as active; further: series mostly up to about 51 µM)
Procedure, shortened: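 Cells (TRHR-HEK293) are plated and kept 18 h at 37 °C/5% CO2. A calcium-sensitive dye is added for 2 h, compound follows for 5 min at room temperature, and TRH is then given at 1 nM final.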
On the % scale 0 is the no-effect control and ±100 the full control effect.

Chain of Progesterone receptor (Homo sapiens) (P06401 whole entry, looked up): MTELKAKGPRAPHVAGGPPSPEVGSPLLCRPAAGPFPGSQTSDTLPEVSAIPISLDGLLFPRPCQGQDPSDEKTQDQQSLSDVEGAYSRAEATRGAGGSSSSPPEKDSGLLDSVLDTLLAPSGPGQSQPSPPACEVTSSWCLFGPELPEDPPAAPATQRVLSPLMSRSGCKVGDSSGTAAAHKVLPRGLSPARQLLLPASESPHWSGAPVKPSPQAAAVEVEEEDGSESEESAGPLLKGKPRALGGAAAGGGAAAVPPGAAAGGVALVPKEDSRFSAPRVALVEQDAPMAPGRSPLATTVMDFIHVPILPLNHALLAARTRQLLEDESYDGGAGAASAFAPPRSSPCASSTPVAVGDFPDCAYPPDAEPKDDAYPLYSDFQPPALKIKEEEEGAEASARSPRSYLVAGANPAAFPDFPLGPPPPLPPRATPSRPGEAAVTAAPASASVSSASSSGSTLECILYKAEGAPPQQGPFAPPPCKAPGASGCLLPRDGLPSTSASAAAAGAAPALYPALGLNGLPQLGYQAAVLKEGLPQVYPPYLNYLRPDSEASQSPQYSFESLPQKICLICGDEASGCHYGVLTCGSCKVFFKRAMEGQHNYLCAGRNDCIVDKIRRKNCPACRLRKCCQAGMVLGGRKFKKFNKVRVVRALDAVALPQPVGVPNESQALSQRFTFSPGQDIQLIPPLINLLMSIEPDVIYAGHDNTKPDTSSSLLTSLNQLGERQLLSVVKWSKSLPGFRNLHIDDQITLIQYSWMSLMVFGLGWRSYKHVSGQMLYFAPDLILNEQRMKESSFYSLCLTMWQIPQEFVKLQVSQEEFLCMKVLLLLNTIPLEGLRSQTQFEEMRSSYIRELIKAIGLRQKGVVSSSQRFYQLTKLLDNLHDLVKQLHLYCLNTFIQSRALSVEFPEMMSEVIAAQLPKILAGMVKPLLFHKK
Chain of Thyrotropin-releasing hormone receptor (Homo sapiens) (P34981 whole entry, looked up): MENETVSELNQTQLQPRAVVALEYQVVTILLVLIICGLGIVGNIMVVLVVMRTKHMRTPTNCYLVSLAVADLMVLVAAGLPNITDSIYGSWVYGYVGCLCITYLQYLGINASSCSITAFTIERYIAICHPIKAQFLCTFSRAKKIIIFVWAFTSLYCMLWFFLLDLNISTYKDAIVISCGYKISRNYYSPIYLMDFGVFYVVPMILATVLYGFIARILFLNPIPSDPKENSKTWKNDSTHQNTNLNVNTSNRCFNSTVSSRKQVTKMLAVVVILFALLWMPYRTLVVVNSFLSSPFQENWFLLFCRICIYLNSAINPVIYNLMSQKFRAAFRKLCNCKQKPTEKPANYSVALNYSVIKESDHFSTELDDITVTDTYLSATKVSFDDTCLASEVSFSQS
Chain of Thyrotropin receptor (Homo sapiens) (P16473 whole entry, looked up): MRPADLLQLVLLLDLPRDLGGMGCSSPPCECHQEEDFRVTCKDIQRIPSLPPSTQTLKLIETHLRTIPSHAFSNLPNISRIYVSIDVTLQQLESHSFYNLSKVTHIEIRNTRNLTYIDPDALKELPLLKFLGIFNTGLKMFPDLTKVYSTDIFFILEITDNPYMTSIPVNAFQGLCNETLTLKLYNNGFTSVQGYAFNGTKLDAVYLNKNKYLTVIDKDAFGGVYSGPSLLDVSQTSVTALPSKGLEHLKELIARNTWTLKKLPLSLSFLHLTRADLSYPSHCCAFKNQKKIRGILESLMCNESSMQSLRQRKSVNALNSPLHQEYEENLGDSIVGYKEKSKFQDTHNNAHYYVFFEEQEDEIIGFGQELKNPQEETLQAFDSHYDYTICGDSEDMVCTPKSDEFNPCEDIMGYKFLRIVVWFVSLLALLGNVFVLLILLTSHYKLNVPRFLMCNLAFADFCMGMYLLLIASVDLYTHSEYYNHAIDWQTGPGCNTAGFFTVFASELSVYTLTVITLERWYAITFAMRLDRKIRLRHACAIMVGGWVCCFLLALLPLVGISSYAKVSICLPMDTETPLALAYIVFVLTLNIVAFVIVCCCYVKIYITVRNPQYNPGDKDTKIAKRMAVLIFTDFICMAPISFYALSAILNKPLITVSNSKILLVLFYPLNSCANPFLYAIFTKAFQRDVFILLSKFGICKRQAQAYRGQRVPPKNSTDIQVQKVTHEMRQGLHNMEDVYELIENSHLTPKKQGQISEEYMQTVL

CCCCCCCCC(=O)OCC(C)OC(=O)CCCCCCCC (centres undefined)
inactive: Potency [1] | Potency [2] | Potency [3] | Potency [4] | Potency [5] | Potency [6] | outcome [7] | outcome [8] | outcome [9] | outcome [10]

CC(C)(C)N
inactive: Potency [1] | Potency [2] | Potency [3] | Potency [4] | Potency [5] | Potency [6] | outcome [7] | outcome [8] | outcome [9]

CCOC(OCC)OCC
inactive: Potency [1] | Potency [2] | Potency [3] | Potency [4] | Potency [5] | Potency [6] | outcome [7] | outcome [8] | outcome [9]

CCCC(=O)OCc1ccccc1
inactive: Potency [1] | Potency [2] | Potency [3] | Potency [4] | Potency [5] | Potency [6] | outcome [7] | outcome [8] | outcome [9] | outcome [10]

COC(=O)Cc1cccc2ccccc12
inactive: Potency [1] | Potency [2] | Potency [3] | Potency [4] | Potency [5] | Potency [6] | outcome [7] | outcome [8] | outcome [9]

CCCC1CCOC(C)S1 (centres undefined)
inactive: Potency [1] | Potency [2] | Potency [3] | Potency [4] | Potency [5] | Potency [6] | outcome [7] | outcome [8] | outcome [9] | outcome [10]

CCC[Si](OC)(OC)OC
inactive: Potency [1] | Potency [2] | Potency [3] | Potency [4] | Potency [5] | Potency [6] | outcome [7] | outcome [8] | outcome [9] | outcome [10]

CC(O)C(C)O (centres undefined)
inactive: Potency [1] | Potency [2] | Potency [3] | Potency [4] | Potency [5] | Potency [6] | outcome [7] | outcome [8] | outcome [9] | outcome [10]

O=C1C=CCCC1
inactive: Potency [1] | Potency [2] | Potency [3] | Potency [4] | Potency [5] | Potency [6] | outcome [7] | outcome [8] | outcome [9]

C[Si](C)(C)O[Si](C)(C)O[Si](C)(C)C
inactive: Potency [1] | Potency [2] | Potency [3] | Potency [4] | Potency [5] | Potency [6] | outcome [7] | outcome [8] | outcome [9] | outcome [10]

COC=O
inactive: activity change, negative = inhibition [1] 4.44% [at 8.39 µM] | activity change, negative = cytotoxicity [2] -3.92% [at 8.39 µM] | activation [3] 0.0776% [at 8.39 µM] | activity change, negative = inhibition [4] -3.19% [at 8.39 µM] | activity change, negative = cytotoxicity [5] 0.308% [at 8.39 µM] | activity change, negative = cytotoxicity [6] 7.63% [at 8.39 µM] | viability change, negative = cytotoxic [7] 2.71% [at 6.97 µM] | activity change, negative = cytotoxicity [8] 8.3% [at 6.97 µM] | activation [9] -0.257% [at 6.97 µM] | activity, negative = inhibition [10] 1.15% [at 4.65 µM]

COc1ccc(/C(C)=C/C(=O)O)c(OC)c1
inactive: Potency [1] | Potency [2] | Potency [3] | Potency [4] | Potency [5] | Potency [6] | outcome [7] | outcome [8] | outcome [9]

CS(C)=O
inactive: Potency [1] | Potency [2] | Potency [3] | Potency [4] | Potency [5] | Potency [6] | outcome [7] | outcome [8] | outcome [9]
